From paper PMC13494018
A number with no mark means an inactive call. How the calls were made is not given here.

B1: design_619_5728adc2-0aea-404f-92dd-a4575c53f550_1779_dldesign_0_cycle1_af2pred (protein)
chain: SAATEIATRTAQAAIRAGEEALERAREALEGETGREEVEREVARIEAQAETLELLAEGSPEIAPTANAKAEEFRREAERLREEAE
B2: design_619_5728adc2-0aea-404f-92dd-a4575c53f550_1117_dldesign_0_cycle1_af2pred (protein)
chain: SAAAAAAAGALAVEEAKRFAEEQLAYGKAEDPGVGMQAIATYANRKAVEYASDPATASAIVSIGVEAMEELARWRREREA
B3: design_619_5728adc2-0aea-404f-92dd-a4575c53f550_1912_dldesign_0_cycle1_af2pred (protein)
chain: AAQQQAQVAAAATQAVADQTIKVAEELGKYDPELAKKYKEEATKIKKQAQEAAKQGQQGLQQVNQLLSQALELLGEAAKKLREAK
B4: design_619_5728adc2-0aea-404f-92dd-a4575c53f550_1814_dldesign_0_cycle1_af2pred (protein)
chain: DEELRKEVLEKIKELEAKAKEAAADPATQGLAVFLKNTAATARRELEKDAELGLAVVEAGEEGLAYLQAS
B5: design_619_5728adc2-0aea-404f-92dd-a4575c53f550_437_dldesign_0_cycle1_af2pred (protein)
chain: AAAEEAALAKAKKEAAEAAVKAVEYAARAGDPALAAKATRLLHEAQLTTDLEEAKKYLEEIKKLLKEAKERAE
B6: design_619_5728adc2-0aea-404f-92dd-a4575c53f550_1668_dldesign_0_cycle1_af2pred (protein)
chain: ARAVVEAAANELAAETLRAGWQAGETGDAIAARIRAILEAGREVAEELAARNPAVTLEEARAAVRERAERLLAEAAA
B7: design_619_5728adc2-0aea-404f-92dd-a4575c53f550_1269_dldesign_0_cycle1_af2pred (protein)
chain: AKEEAKEKAKKLVEEAKKLAEAAIADPSQYPAQAAKMTKLAEEAAKLGKELDPEIFGEAAQEILRLLIQAAQAVN
B8: design_619_5728adc2-0aea-404f-92dd-a4575c53f550_253_dldesign_0_cycle1_af2pred (protein)
chain: AAAAAEAAVAAAMAQINALVAEANRLLIEAQKTGNVELAKKAYELAEKAAAVGKATPALAKMAEALSKVVKEMAKATIKQAEAQA
B9: design_619_5728adc2-0aea-404f-92dd-a4575c53f550_927_dldesign_0_cycle1_af2pred (protein)
chain: AAALDSARGEAAVTAAKLYGLAYKLDPELGAQAAAALAAILRDKATAVEGAKAAAAVAEKLKEKDPENAGELEKKLKELAEKLKAA
B10: design_619_5728adc2-0aea-404f-92dd-a4575c53f550_1536_dldesign_0_cycle1_af2pred (protein)
chain: SAALEEARREFEAAVELLAEHPDLAAKVREGFELGVTDIGAGLALLTEARREALELGLEAAAREIRAGMAALLRAHL
B11: design_619_5728adc2-0aea-404f-92dd-a4575c53f550_766_dldesign_0_cycle1_af2pred (protein)
chain: MLGAEWARQQARRTAERAAELLAADPAAGAAAFARARTIVELAKGIDPEVGKAAQAEVEAIEAQAKAAAAAA
B12: design_619_5728adc2-0aea-404f-92dd-a4575c53f550_605_dldesign_0_cycle1_af2pred (protein)
chain: GQVAVNAAKGVAKTAISYAERLAKVEGEEGKKFLEEVKKETTKLVEEAKKSTPEKAQQLLAELVDLMKEVAERAAAAEAAAAAAAA
B13: design_619_5728adc2-0aea-404f-92dd-a4575c53f550_440_dldesign_0_cycle1_af2pred (protein)
chain: VTPEASKIAANSALALAKNILENVGVMSPEEAAGAVQVVVDLVKNSLPSEKEKHVEIAEVLKEAAKKNPANAAVLEAGAKAIEEIL
B14: design_619_5728adc2-0aea-404f-92dd-a4575c53f550_548_dldesign_0_cycle1_af2pred (protein)
chain: AALRHRTMAALFGRAVTLTGEAGRQAALNAAQMAAVLDPAAGAEFAAAIAEAAKATGDAGVHAVAAEFAAKEAAAAAAAAA
B15: design_619_5728adc2-0aea-404f-92dd-a4575c53f550_1124_dldesign_0_cycle1_af2pred (protein)
chain: ELEELRKEAEAKAAEARALAAEGAKYDPTAAALFNAALRFFEIAIRLAEEGGDPEEARAALDAGTTLLAAGRAVLAAAAAAAA
B16: design_619_5728adc2-0aea-404f-92dd-a4575c53f550_1681_dldesign_0_cycle1_af2pred (protein)
chain: AEKAKQAAELAEVLAATAEQAPQLTPAQIAAVANTVAIGLKGLGEAKEAAELAEKAAEAAKRDKEEAVKLLREAAEALKKLAA
B17: design_619_5728adc2-0aea-404f-92dd-a4575c53f550_1353_dldesign_0_cycle1_af2pred (protein)
chain: GETGEAKREGARVAARLGAAAVQLAAVDPEVAKKAQAAVGEVLEAMEAAAKDPSKVEEVKKAREKAEKALKEAEKTLA
B18: design_619_5728adc2-0aea-404f-92dd-a4575c53f550_1575_dldesign_0_cycle1_af2pred (protein)
chain: AAWQALEIAKKAGLALAKSAAAMPNPEDAKKAAETAKDMVTATAQAVIDAGGDKEKAKALVEEVKKAAEAGVKAAKA
B19: design_619_5728adc2-0aea-404f-92dd-a4575c53f550_302_dldesign_0_cycle1_af2pred (protein)
chain: EREEVLREAIELLEKTAEAAKALGTPAGEILAASARALARLLREQRDEISLEGAKGYLELAKQLAAGVEAA

Target: CD276, Q5ZPR3
Sequence (Q5ZPR3 whole entry): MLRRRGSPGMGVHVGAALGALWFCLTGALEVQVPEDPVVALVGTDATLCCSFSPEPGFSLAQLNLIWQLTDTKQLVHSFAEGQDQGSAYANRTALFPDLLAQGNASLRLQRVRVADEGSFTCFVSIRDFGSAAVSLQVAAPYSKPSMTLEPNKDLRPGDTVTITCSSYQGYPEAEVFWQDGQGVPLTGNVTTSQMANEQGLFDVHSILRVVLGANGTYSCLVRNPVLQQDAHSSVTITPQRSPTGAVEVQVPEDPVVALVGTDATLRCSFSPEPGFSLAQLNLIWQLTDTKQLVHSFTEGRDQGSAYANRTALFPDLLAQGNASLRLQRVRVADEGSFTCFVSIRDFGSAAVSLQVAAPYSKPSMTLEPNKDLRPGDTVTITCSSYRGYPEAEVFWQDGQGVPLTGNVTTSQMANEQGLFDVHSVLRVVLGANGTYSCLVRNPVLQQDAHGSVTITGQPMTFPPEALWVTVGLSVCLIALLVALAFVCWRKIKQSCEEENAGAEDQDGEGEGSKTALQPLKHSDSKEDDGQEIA

Row | Binder | binding in a display sort
1 | B1 | not found
2 | B2 | not found
3 | B3 | not found
4 | B4 | not found
5 | B5 | not found
6 | B6 | not found
7 | B7 | not found
8 | B8 | not found
9 | B9 | not found
10 | B10 | not found
11 | B11 | binds (active)
12 | B12 | not found
13 | B13 | not found
14 | B14 | not found
15 | B15 | not found
16 | B16 | not found
17 | B17 | not found
18 | B18 | not found
19 | B19 | not found
